Source: PubChem BioAssay
TrxR1 substrate = rat thioredoxin reductase 1 substrate activity | O89049 | purified TrxR1 substrate turnover, NADPH consumption readout | Potency, µM (titrated, usually from 114 µM), for the others: at the highest dose activity change, negative = substrate turnover | 390,000 compounds, 0.01% hits | AID 588456; further: on the % scale 0 is the no-effect control and ±100 the full control effect; nearly all actives have a fitted effect of over 50% in size
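Rat TrxR1, dispensed at 90 nM, was prereduced with 400 uM NADPH (final) for 5 min at ~22 deg C, then incubated with compound 15 min before 400 uM selenite. A first-read NADPH fluorescence drop versus no-compound background flagged substrates.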
Vif-A3G inh = Vif-A3G binding inhibition; 410,000 compounds, 0.076% hits; AID 602310; HeLa A3G-eYFP + Vif (tagged APOBEC3G with the HIV-1 protein that degrades it), YFP fluorescence, overnight; Potency, µM (top dose mostly 46.1 µM), for inactives: at the highest dose activity, negative = active, most hits filed as inhibitors; further: on the % scale 0 is the no-effect control and ±100 the full control effect; nearly all actives have a fitted effect of over 60% in size
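Read-out is eYFP fluorescence (Ex 488/Em 500-530) from Vif-expressing HeLa A3G-eYFP cells; more signal means A3G escaped Vif-mediated degradation. Cells plated overnight, compound pinned in, incubated overnight at 37 deg C.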
VDR inhibitor = blocks the human vitamin D receptor | P11473 | VDR-SRC2-3 peptide fluorescence polarization, 2 h | Potency, µM, without a hit: max response, negative = inhibition, hits mostly inhibitors | 400,000 compounds, 0.93% hits | AID 504847; further: on the % scale 0 is the no-effect control and ±100 the full control effect
Target sequence (P11473 whole entry, looked up): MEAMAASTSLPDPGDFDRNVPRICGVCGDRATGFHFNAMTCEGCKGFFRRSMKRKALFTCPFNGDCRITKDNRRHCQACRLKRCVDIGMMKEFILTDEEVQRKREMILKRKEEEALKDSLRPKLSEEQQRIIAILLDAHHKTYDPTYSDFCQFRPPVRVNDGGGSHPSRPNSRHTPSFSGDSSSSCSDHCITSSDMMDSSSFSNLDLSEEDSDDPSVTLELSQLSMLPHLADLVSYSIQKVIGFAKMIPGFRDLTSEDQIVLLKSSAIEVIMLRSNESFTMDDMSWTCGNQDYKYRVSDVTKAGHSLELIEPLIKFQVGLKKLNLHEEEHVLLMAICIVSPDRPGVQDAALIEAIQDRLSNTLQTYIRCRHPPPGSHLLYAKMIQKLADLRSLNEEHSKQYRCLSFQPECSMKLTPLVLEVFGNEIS
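Reagent solutions, kept cold and dark, are dispensed first; compounds are then pinned in at 23 nl, plates briefly spun, and incubated 2 h at ambient temperature. Inhibition of VDR–SRC2-3 peptide binding is read by fluorescence polarization.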
rTrxR1 inhibitor = blocks rat thioredoxin reductase 1. O89049. recombinant rTrxR1, NADPH fluorescence consumption, selenite substrate. Potency, µM (top dose mostly 114 µM), for inactives: at the top dose activity change, negative = inhibition, most hits filed as inhibitors. 390,000 compounds, 1% hits; further: on the % scale 0 is the no-effect control and ±100 the full control effect; nearly all actives have a fitted effect of over 65% in size
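Rat TrxR1 (90 nM in the dispensed reagent) was pre-reduced with 400 uM NADPH for 5 min at room temperature, then incubated with compound for 15 min. After 400 uM selenite was added, NADPH fluorescence (Ex 340/Em 450 nm) was followed for 8 min.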
Vif-APOBEC3F blk = blocks the Vif interaction with APOBEC3F; Potency, µM (top dose mostly 46.1 µM), for inactives: at the top dose activity, negative = active; AID 602313; HeLa A3F-eYFP + Vif (tagged APOBEC3F with the HIV-1 protein that degrades it), YFP fluorescence increase; 390,000 compounds, 0.2% hits; further: % of control where 0% means no effect; nearly all actives have a fitted effect of over 65% in size
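HeLa cells stably expressing Vif plus C-terminally eYFP-tagged A3F were seeded, incubated overnight at 37 deg C, dosed with compound, incubated overnight again at 37 deg C. Yellow fluorescence (Ex 488/Em 500-530) reported blocked Vif-mediated A3F-eYFP degradation.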
Starred values were filed as active, the others as inactive; [ ] = dose if it differs, or a comment. Shown are actives, neighbours in structure and some others; about 1.8% of the full set was active somewhere. The call rests on the fitted dose curve; in most records, active means well fitted curve in the direction sought with a large enough effect; inconclusive means small, poorly fitted or top-dose-only effect, or another doubt; inactive means no such curve, though single readings can be large; an effect the other way counts as inactive or inconclusive. Potency means the concentration at half of the fitted maximal effect.

Cc1cc(C)c2[nH]c(=O)c(C(c3nnnn3CC3CCCO3)N3CCC(C)CC3)cc2c1 (centres undefined) was read as TrxR1 substrate 7%[57.1 µM], Vif-A3G inh -4%, VDR inhibitor -12%, rTrxR1 inhibitor 20µM* and Vif-APOBEC3F blk 4%.
Cc1cc(=O)[nH]c(SCC(=O)c2ccc(O)c(O)c2)n1 was read as TrxR1 substrate -20%, Vif-A3G inh -15%, VDR inhibitor 19%, rTrxR1 inhibitor 56µM* and Vif-APOBEC3F blk 1%.
Cc1ccc(NC(=O)c2ccc(NC(=O)C3CCCC3)cc2)c(C)c1 was read as TrxR1 substrate 0%, VDR inhibitor 1% and rTrxR1 inhibitor -9%.
For Cc1c(C(=O)Nc2cccc(F)c2)oc2c1-c1nn(Cc3c(F)cccc3Cl)cc1CC2 the results were TrxR1 substrate 9%, Vif-A3G inh -3%, VDR inhibitor -5%, rTrxR1 inhibitor 12% and Vif-APOBEC3F blk -12%.
COc1ccc(C(=O)C[n+]2cc(Br)cc(Br)c2)cc1 was read as TrxR1 substrate 2%, Vif-A3G inh 0% and rTrxR1 inhibitor 22%.
`O=C1C(Cl)=C(NCCc2ccccc2)C(=O)c2ccccc21` gave TrxR1 substrate -34%[57.1 µM], Vif-A3G inh 13µM*, VDR inhibitor 18µM*, rTrxR1 inhibitor inconclusive and Vif-APOBEC3F blk 8.9µM*.
`O=C(CBr)c1ccc(Oc2ccc(C(=O)C[n+]3cccc(Br)c3)cc2)cc1` gave TrxR1 substrate 4%, Vif-A3G inh 3% and rTrxR1 inhibitor -8%.
For O=[N+]([O-])c1cc(Cl)ccc1N1CCCC1 the results were TrxR1 substrate -1%, Vif-A3G inh -8%, VDR inhibitor 4%, rTrxR1 inhibitor 29% and Vif-APOBEC3F blk 6%.
For Cc1ccccc1OCC(=O)NCC(C)NC(=O)COc1ccccc1C (centres undefined) the results were TrxR1 substrate -17%, Vif-A3G inh 1%, VDR inhibitor inconclusive and rTrxR1 inhibitor -33%.
Cc1cc(-c2nnc(-c3ccccc3)c(-c3ccccc3)n2)c(C)o1 was read as TrxR1 substrate -1%, Vif-A3G inh 0%, VDR inhibitor inconclusive, rTrxR1 inhibitor 32µM* and Vif-APOBEC3F blk -6%.
Screening CCOC(=O)N1CC=C2C(C#N)=C(N)C(C#N)(C#N)[C@H](c3ccccc3OCC)[C@H]2C1 returned TrxR1 substrate 5%, Vif-A3G inh -5%, VDR inhibitor inconclusive, rTrxR1 inhibitor 50µM* and Vif-APOBEC3F blk -16%.
`CCCCNC(=O)c1ccc2nc(-c3ccco3)c(-c3ccco3)nc2c1` gave TrxR1 substrate -3%, Vif-A3G inh 1%, VDR inhibitor 79µM*, rTrxR1 inhibitor 2.8µM* and Vif-APOBEC3F blk -10%.
`O=C1c2ccccc2C(=O)N1c1nc(-c2ccc(F)cc2)cs1` gave TrxR1 substrate 9%[0.0914 µM], Vif-A3G inh 3% and rTrxR1 inhibitor 16%[0.0914 µM].
Screening O=C(COc1ccc(/C=C\[N+](=O)[O-])cc1)N1CCOCC1 returned TrxR1 substrate 7%, Vif-A3G inh -1%, VDR inhibitor inconclusive, rTrxR1 inhibitor 14µM* and Vif-APOBEC3F blk -6%.
`Cc1ccc(CNC(=O)c2ccc(Cn3nc(C)c(Cl)c3C)o2)cc1` gave TrxR1 substrate 6%, Vif-A3G inh -12%, VDR inhibitor -15%, rTrxR1 inhibitor 40µM* and Vif-APOBEC3F blk -4%.
`CC(C)CCn1nnnc1C(c1ccccc1)N1CCN(C)CC1` (centres undefined) gave TrxR1 substrate -7%, Vif-A3G inh -8%, VDR inhibitor -6%, rTrxR1 inhibitor -11% and Vif-APOBEC3F blk 0%.
`O=C(/C=C/Nc1ccccc1)c1ccccc1` gave TrxR1 substrate 1%, Vif-A3G inh -5%, VDR inhibitor -6%, rTrxR1 inhibitor -2% and Vif-APOBEC3F blk -5%.
Cc1cc(/C=C/c2c(C)cnc3ccccc23)ccc1N(C)C was read as TrxR1 substrate 1%, Vif-A3G inh -3% and rTrxR1 inhibitor -10%.
Screening O=C(Cc1cc(=O)[nH][nH]1)N/N=C/c1c(F)cccc1Cl returned TrxR1 substrate 7%, Vif-A3G inh 1%, VDR inhibitor -5%, rTrxR1 inhibitor -4% and Vif-APOBEC3F blk 4%.
For Cc1ccc(S(=O)(=O)c2nc(Cc3ccccc3)oc2N2CCOCC2)cc1 the results were TrxR1 substrate 9%, Vif-A3G inh 6%, VDR inhibitor inconclusive, rTrxR1 inhibitor 4.5µM* and Vif-APOBEC3F blk 1%.
For CCc1[nH]c(=O)[nH]c1C(C)S(=O)(=O)c1ccc(C)cc1 (centres undefined) the results were TrxR1 substrate 12%[57.1 µM], Vif-A3G inh -11%, VDR inhibitor -14%, rTrxR1 inhibitor 1.1µM* and Vif-APOBEC3F blk 13%.
`O=C(CSc1ccc(-c2ccccn2)nn1)c1ccccc1` gave TrxR1 substrate 0%, Vif-A3G inh 2%, VDR inhibitor 3%, rTrxR1 inhibitor 8% and Vif-APOBEC3F blk -13%.
O=C(O)Cc1sc(N/N=C\c2ccncc2)nc1-c1ccccc1 was read as TrxR1 substrate -8%, Vif-A3G inh -9%, VDR inhibitor -16%, rTrxR1 inhibitor 3.2µM* and Vif-APOBEC3F blk inconclusive.
COc1cc(OC)c(OC)cc1/C=c1\[nH]c(=O)/c(=C/c2cc(OC)c(OC)cc2OC)[nH]c1=O was read as TrxR1 substrate 4%, Vif-A3G inh inconclusive and rTrxR1 inhibitor 1%.
For CCCCC[C@H](O)C/C=C1/C(=O)C=C[C@@H]1C/C=C\CCCC(=O)O the results were VDR inhibitor 50µM*.
COc1ccc(C(C)=O)cc1COC(=O)CNC(=O)C1CCCCC1 was read as TrxR1 substrate -4%[2.29 µM], Vif-A3G inh 2%, VDR inhibitor -20%, rTrxR1 inhibitor -6%[2.29 µM] and Vif-APOBEC3F blk 1%.
`C=C(CCC(=O)c1ccccc1)C(=O)c1ccccc1` gave TrxR1 substrate 5%[57.1 µM], Vif-A3G inh -23%, VDR inhibitor 45µM*, rTrxR1 inhibitor -48% and Vif-APOBEC3F blk -5%.
COc1ccc(-c2nnc(SCC(=O)NNC(=O)Cc3ccccc3)n2C)cc1OC was read as TrxR1 substrate 7%, Vif-A3G inh 3%, VDR inhibitor 40µM*, rTrxR1 inhibitor 16% and Vif-APOBEC3F blk -13%.
Screening O=c1oc2ccc(Br)cc2cc1-c1nc2c(s1)CCc1ccccc1-2 returned TrxR1 substrate 6%, Vif-A3G inh -7%, VDR inhibitor -19% and rTrxR1 inhibitor 1%.
Screening CCN(CC)c1ccc(-c2nc(-c3ccco3)no2)cc1[N+](=O)[O-] returned TrxR1 substrate -4%, Vif-A3G inh 4%, VDR inhibitor -5%, rTrxR1 inhibitor -3% and Vif-APOBEC3F blk 1%.
